Screening results from PubChem BioAssay.
S1P4 ag: human S1P4 receptor agonism; O95977; S1P4-expressing cell line, agonist reporter assay; activation, % at 4.98 µM; 0.35% of 220,000 active; AID 1509; in the data active = activation above about 11%
Target sequence (O95977 whole entry, looked up): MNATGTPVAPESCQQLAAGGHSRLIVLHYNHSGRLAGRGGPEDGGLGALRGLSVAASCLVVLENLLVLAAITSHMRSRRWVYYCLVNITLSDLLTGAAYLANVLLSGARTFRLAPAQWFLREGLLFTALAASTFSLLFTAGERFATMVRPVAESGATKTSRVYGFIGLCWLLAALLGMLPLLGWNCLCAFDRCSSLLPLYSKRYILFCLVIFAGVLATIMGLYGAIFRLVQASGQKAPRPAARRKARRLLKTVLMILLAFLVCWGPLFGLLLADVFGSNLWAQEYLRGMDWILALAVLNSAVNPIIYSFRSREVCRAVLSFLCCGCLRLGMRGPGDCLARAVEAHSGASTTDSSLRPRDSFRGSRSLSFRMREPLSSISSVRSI
S1P3 antag-1: blocks the human S1P3 receptor. Q99500. CHO S1P3 NFAT-BLA reporter, FRET fluorescence, antagonist mode. inhibition, % at 4.98 µM. 0.27% of 170,000 active. AID 485;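 active = inhibition above the plate cutoff, the mean inhibition of test wells on that plate plus 3 SD, cut at about 28% in these data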;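 also: cells challenged with S1P at its EC80 of 0.8 µM; blue over green emission ratio from cleaved BLA substrate after 4 h stimulation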
GALR2 antag: blocks the human galanin receptor 2 | O43603 | inhibition, % at 4 µM | AID 828 | 0.39% of 140,000 active | GALR2-expressing cells, antagonist mode; in the data active = inhibition above about 27%;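 also: cells stimulated with galanin 1-16 at roughly its EC80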
S1P4 antag: blocks the human S1P4 receptor; O95977; S1P4-expressing cells, antagonist mode, reporter read-out; inhibition, % at 4.98 µM; AID 1510; 0.26% of 220,000 active; in the data active = inhibition above about 29%
GALR2 agonist: activates the human galanin receptor 2. 0.48% of 140,000 active. activation, % (no concentration beside the values). O43603. GALR2-expressing cells, agonist activation read-out. AID 803; in the data active = activation above about 5%, passing the limit was not always enough
S1P3 antag-2: confirmation of human S1P3 receptor antagonists | shares compounds with S1P3 antag-1 | CHO S1P3 NFAT-BLA reporter, FRET, antagonist mode | inhibition, % at 4.98 µM | 30% of 240 active;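 active = inhibition above the hit threshold that was computed for the earlier primary screen, cut at about 30% in these data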
A number is an active result. Only some compounds are listed: those with a hit (about 1.3% of all), similar ones and a draw of the others.

`COc1c(Br)cc([N+](=O)[O-])c(OC)c1C(=O)NC(=O)Nc1nc(C)cc(C)n1` gave S1P4 ag inactive, S1P3 antag-1 inactive and S1P4 antag inactive.
c1ccc(-c2csc3ncnc(NCC4COc5ccccc5O4)c23)cc1 (stereo not drawn) was read as S1P4 ag inactive, S1P3 antag-1 37, GALR2 antag inactive, S1P4 antag inactive, GALR2 agonist inactive and S1P3 antag-2 inactive.
`Cc1c(C(=O)Nc2c(C)n(C)n(-c3ccccc3)c2=O)oc2ccccc12` gave S1P4 ag inactive, S1P3 antag-1 inactive, GALR2 antag inactive, S1P4 antag inactive and GALR2 agonist inactive.
`COC(=O)c1c(-c2c(Cl)cccc2Cl)noc1NC(=O)NN1CCCCC1` gave S1P4 ag inactive, S1P3 antag-1 inactive and S1P4 antag inactive.
`COc1cc(CCC(=O)O)on1` gave S1P4 ag inactive, S1P3 antag-1 inactive and S1P4 antag inactive.
For CC(C)(C)c1ccc(C(=O)Nc2cccc3c(=O)[nH][nH]c(=O)c23)cc1 the results were S1P4 ag inactive, S1P3 antag-1 38, GALR2 antag inactive, S1P4 antag inactive, GALR2 agonist inactive and S1P3 antag-2 inactive.
Screening CCOC(=O)C(C)Oc1cccc2c(=O)n(CC(=O)NCc3ccccc3)ccc12 (stereo not drawn) returned S1P4 ag inactive, S1P3 antag-1 37, S1P4 antag inactive and S1P3 antag-2 inactive.
Screening COC(=O)c1cccnc1-n1c(=O)c2cccnc2n(Cc2ccc([N+](=O)[O-])cc2)c1=O returned S1P4 ag inactive, S1P3 antag-1 inactive and S1P4 antag inactive.
Screening CCN1/C(=C/c2ccc3cc(C)ccc3[n+]2CC)Sc2cc(C)c(C)cc21 returned S1P4 ag inactive, S1P3 antag-1 31, S1P4 antag inactive and S1P3 antag-2 inactive.
For Fc1ccc(-c2n[nH]c(=S)c3ccccc23)cc1 the results were S1P4 ag inactive, S1P3 antag-1 65, S1P4 antag inactive and S1P3 antag-2 inactive.
`O=C(O)CC(CC(=O)Nc1ccc(F)c(Cl)c1)c1ccc(Cl)cc1Cl` (stereo not drawn) gave S1P4 ag inactive, S1P3 antag-1 59, S1P4 antag inactive and S1P3 antag-2 inactive.
CCOC(=O)C(C)Oc1cccc2c(=O)n(CC(=O)NCc3ccc(F)cc3)ccc12 (stereo not drawn) was read as S1P4 ag inactive, S1P3 antag-1 35, S1P4 antag inactive and S1P3 antag-2 inactive.
CC(=O)Nc1ccc(N=Cc2nc(-c3ccc(C)cc3)oc2O)cc1 was read as S1P4 ag inactive, S1P3 antag-1 inactive, GALR2 antag inactive, S1P4 antag inactive and GALR2 agonist inactive.
CCCc1nc2ccccc2c(C(=O)OC(C)C(=O)NCc2ccc3c(c2)OCO3)c1CC (stereo not drawn) was read as S1P4 ag inactive, S1P3 antag-1 31, GALR2 antag inactive, S1P4 antag inactive, GALR2 agonist inactive and S1P3 antag-2 inactive.
Cc1ccc(S(=O)(=O)Nc2ccc3c(c2)OCCO3)cc1 was read as S1P4 ag inactive, S1P3 antag-1 inactive and S1P4 antag inactive.
Cc1ccc(C(=O)N/C(=C/c2ccc(F)cc2)C(=O)NCc2ccncc2)cc1 was read as S1P4 ag inactive, S1P3 antag-1 inactive, GALR2 antag inactive, S1P4 antag inactive and GALR2 agonist inactive.
`COC(=O)c1ccc(OC(=O)CCN2C(=O)C3C4c5ccccc5C(c5ccccc54)C3C2=O)cc1` (stereo not drawn) gave S1P4 ag inactive, S1P3 antag-1 inactive, GALR2 antag inactive, S1P4 antag inactive and GALR2 agonist inactive.
CC(=O)Nc1cccc(CP(=O)(c2ccccc2)c2ccccc2)c1 was read as S1P4 ag inactive, S1P3 antag-1 inactive and S1P4 antag inactive.
Screening CCc1nc(N)c(C#N)c(-c2ccncc2)c1C returned S1P4 ag inactive, S1P3 antag-1 inactive, GALR2 antag inactive, S1P4 antag inactive and GALR2 agonist inactive.
O=C(c1cnc2ccc3ccccc3c2c1)c1cc(F)ccc1O was read as S1P4 ag inactive, S1P3 antag-1 32, S1P4 antag inactive and S1P3 antag-2 inactive.
Screening CC(C)(C)c1nc2scc(-c3ccc(Br)cc3)c2c(=O)o1 returned S1P4 ag inactive, S1P3 antag-1 28.5, S1P4 antag inactive and S1P3 antag-2 inactive.
`O=S(=O)(c1ccc(Oc2ccc(S(=O)(=O)N(CCO)CCO)cc2)cc1)N(CCO)CCO` gave S1P4 ag inactive, S1P3 antag-1 inactive and S1P4 antag inactive.
For COc1ccccc1-c1nnc(NC(=O)C(C)Sc2nncn2C)s1 (stereo not drawn) the results were S1P4 ag inactive, S1P3 antag-1 inactive and S1P4 antag inactive.
`COc1ccc(CC2(CO)CCN(Cc3ccncc3)CC2)cc1` gave S1P4 ag inactive, S1P3 antag-1 inactive and S1P4 antag inactive.
For COc1ccccc1-[n+]1c(C)cc(/C=C2\Sc3ccccc3N2C)cc1C the results were S1P4 ag inactive, S1P3 antag-1 56.9, S1P4 antag inactive and S1P3 antag-2 39.3.
Screening Cc1ccc(C)c(S(=O)(=O)N/N=C/c2ccc(N3CCOCC3)cc2)c1 returned S1P4 ag inactive, S1P3 antag-1 30, S1P4 antag inactive and S1P3 antag-2 inactive.
Screening CSc1ccccc1C(=O)NCCOc1cccc(C)c1 returned S1P4 ag inactive, S1P3 antag-1 39, S1P4 antag inactive and S1P3 antag-2 inactive.
For Cc1ccc(NC(=O)c2sc(=S)n(-c3cc(C)ccc3F)c2N)cc1 the results were S1P4 ag inactive, S1P3 antag-1 29.6, S1P4 antag inactive and S1P3 antag-2 inactive.
For CCN(CC)C(=O)CN(c1cccc(C(F)(F)F)c1)S(C)(=O)=O the results were S1P4 ag inactive, GALR2 antag inactive, S1P4 antag inactive and GALR2 agonist inactive.
`CCOC(=O)N=Nc1c2ccccc2c2nc3no[nH]c3nc12` gave S1P4 ag inactive, S1P3 antag-1 31, S1P4 antag inactive and S1P3 antag-2 109.
For Cc1nn(C)c2ncc(C(=O)c3cc(F)ccc3O)cc12 the results were S1P4 ag inactive, GALR2 antag inactive, S1P4 antag inactive and GALR2 agonist inactive.
Screening O=C(CCC1CCCC1)NC1CCCCC1 returned S1P4 ag inactive, GALR2 antag inactive, S1P4 antag inactive and GALR2 agonist inactive.
`COc1ccc(C(=O)NNC(=O)CSc2nnc(COc3ccccc3OC)n2C)cc1` gave S1P4 ag inactive, S1P3 antag-1 inactive, GALR2 antag inactive, S1P4 antag inactive and GALR2 agonist inactive.
For O=C(OC(C(=O)Nc1cccc(C(F)(F)F)c1)c1ccccc1)C1CCCCC1 (stereo not drawn) the results were S1P4 ag inactive, S1P3 antag-1 37.2, GALR2 antag inactive, S1P4 antag inactive, GALR2 agonist inactive and S1P3 antag-2 30.3.
Cc1cnc(C(=O)N2CCN(c3ccc(C(F)(F)F)cn3)CC2)cn1 was read as S1P4 ag inactive, S1P3 antag-1 inactive and S1P4 antag inactive.
Screening Cc1c(CCOC(=O)C23CC4(C)CC(C)(CC(C)(C4)C2)C3)sc[n+]1CC(=O)c1ccccc1 returned S1P4 ag inactive, S1P3 antag-1 inactive and S1P4 antag inactive.
